A short description of assay [1]: NCI Yeast Anticancer Drug Screen. Data for the rad50 strain (AID 155).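 Note: 0% = growth of vehicle-only cultures of the same strain.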 Particulars: S. cerevisiae rad50 strain growth inhibition; at 50.0 µM; active compounds read high. The essentials: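 Inhibition values express reduced yeast growth in compound-treated cultures relative to vehicle-treated controls.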
Assay [2] can be described thus: NCI Yeast Anticancer Drug Screen. Data for the mec2-1 strain (AID 157). Particulars: S. cerevisiae mec2-1 strain, at 50.0 µM, active compounds read high. The essentials:
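Each compound was tested on mec2-1 yeast, a strain altered in DNA damage repair or cell cycle control. Growth inhibition is reported relative to vehicle.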

Assay [3] is described as follows: NCI Yeast Anticancer Drug Screen. Data for the sgs1 mgt1 strain (AID 161).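 Note: 0% = growth of cultures given vehicle only.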 Particulars: S. cerevisiae sgs1 mgt1 strain, at 50.0 µM, active compounds read high. In a few lines: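 Genetically altered yeast, compound exposure, growth inhibition relative to vehicle.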
A short description of assay [4]: NCI Yeast Anticancer Drug Screen. Data for the cln2 rad14 strain (AID 165).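 Note: 0% = growth equal to vehicle treated cultures.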 Particulars: S. cerevisiae cln2 rad14 strain, at 50.0 µM, active compounds read high. In a few lines:
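Test compounds were added to cln2 rad14 yeast cultures; inhibition of growth was then determined by comparison with vehicle treatment.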

Assay [5] is described as follows: NCI Yeast Anticancer Drug Screen. Data for the bub3 strain (AID 167). Particulars: S. cerevisiae bub3 mutant strain, at 50.0 µM, active compounds read high. The essentials:
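Steps: expose the mutant yeast strain to compound; grow alongside vehicle-treated cultures; measure growth; express inhibition against the vehicle cultures.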

A short description of assay [6]: NCI Yeast Anticancer Drug Screen. Data for the mlh1 rad18 strain (AID 175). Particulars: S. cerevisiae mlh1 rad18 strain growth inhibition; at 50.0 µM; active compounds read high. The essentials:
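Inhibition values reflect reduced growth of mutant yeast versus vehicle-treated controls following compound exposure; the mutations affect DNA damage repair.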

About 79,000 compounds went through this panel and 15% of them were active in at least one assay; those are over-represented in the sample as a whole. A number with no mark means an inactive call. Calls of active or inactive are those of the source. Cut-off read from the data, not from the text of the source: active = growth inhibition above about 70%; inactive = the rest.

Take `NC(=O)SCC(N)C(=O)O` (stereo not given): the growth inhibition in assay [1] is 0.25%; in assay [2] it was -21.4%; in assay [3], 1.55%; in assay [4], 3.55%; in assay [5], 4.95%; in assay [6] it was 6.8%.
For the molecule `CCOC(=O)CC1c2ccc(O)cc2OC(=O)C1c1ccc(N)cc1` (stereo not given), the growth inhibition in assay [1] was -29.1%; in assay [2] it was -17.5%; in assay [3] it was -14.8%; in assay [4], -4.6%; in assay [5], -19.2%; in assay [6] it was -13.6%.
As to `Cc1ccc(-n2c(=O)nc([O-])[n+]3ccccc23)cc1`, the growth inhibition in assay [1] is -2.85%; in assay [2], -6.85%; in assay [3], -7.95%; in assay [4], -24.8%; in assay [5], -3.75%; in assay [6], 6.65%.
Take `CC(O)CN1CCOCC1` (stereo not given): the growth inhibition in assay [1] was 9.55%; in assay [2], 2.2%; in assay [3], -0.1%; in assay [4], 15.2%; in assay [5], -9.85%; in assay [6], 3.55%.
Regarding `COC(=O)c1cc2c3c(ccc2[nH]1)N(C(=O)c1cc2c4c(ccc2[nH]1)N(C(=O)c1cc2c5c(ccc2[nH]1)N(C(N)=O)CC5)CC4)CC3`, the growth inhibition was 18.8% in assay [1]; 5.05% in assay [2]; -2.05% in assay [3]; 15.7% in assay [4]; 29.8% in assay [5]; 11.9% in assay [6].
In the case of `N#CCCn1nc(SCc2ccccc2)c(=O)[nH]c1=O`, the growth inhibition in assay [1] is -2.6%; in assay [2], 0.3%; in assay [3] it was 7.65%; in assay [4] it was 6.3%; in assay [5], -1.65%; in assay [6], 7.85%.
As for `COc1ccc(C(=O)N/N=C/c2ccccc2)cc1`, the growth inhibition in assay [1] was 8.3%; in assay [2], -10.8%; in assay [3], -7.7%; in assay [4] it was 6.85%; in assay [5], 2.6%; in assay [6], -18.1%.
Turning to `COc1ccccc1N1C(=O)C2c3[nH]c4ccccc4c3C3CCC(C(C)(C)C)CC3C2C1=O` (stereo not given), the growth inhibition in assay [1] is 17.8%; in assay [2], -11.3%; in assay [3], -4.2%; in assay [4] it was -12.2%; in assay [5] it was -16.2%; in assay [6] it was 5.5%.
Take `NC(=O)c1nnn(Cc2ccccc2)c1C(N)=O`: the growth inhibition in assay [1] is -13.9%; in assay [2], -11.4%; in assay [3], 12.6%; in assay [4] it was -33.6%; in assay [5], 8%; in assay [6] it was 3.85%.
On to `CC1CN=C(Nc2ccc(S(N)(=O)=O)cc2)S1` (stereo not given), for which the growth inhibition in assay [1] is -21.2%; in assay [2] it was -18.6%; in assay [3] it was -58.1%; in assay [4] it was -11.4%; in assay [5] it was -2.25%; in assay [6], -43%.
With `CC1OC(=O)c2cc3ccccc3cc2O1` (stereo not given), the growth inhibition in assay [1] was -8%; in assay [2], -6.15%; in assay [3], 5.95%; in assay [4], -31.1%; in assay [5] it was -19.2%; in assay [6], -0.45%.
Take `COc1ccc(-c2cc(=O)c3cc(C)c(C)c(C#N)c3o2)cc1`: the growth inhibition in assay [1] was -25.9%; in assay [2], -29.6%; in assay [3] it was -35.8%; in assay [4], -17.5%; in assay [5] it was -29.9%; in assay [6] it was -37.5%.
For the molecule `COc1ccc(C(=O)/C=C/c2ccncc2)cc1OC`, the growth inhibition in assay [1] was 41.8%; in assay [2], 38.4%; in assay [3], 51.5%; in assay [4], 5.55%; in assay [5], 32.5%; in assay [6], 36.9%.
As to `CCCC1([N+](=O)[O-])CCC(C)(O)C(C(C)=O)C1` (stereo not given), the growth inhibition in assay [1] was -4.3%; in assay [2], -3.8%; in assay [3] it was 0.9%; in assay [4] it was -3.35%; in assay [5], -4.8%; in assay [6], 17.4%.
Turning to `N=C(N)c1ccc(N=Nc2ccc(N)cc2N)cc1`, the growth inhibition in assay [1] is 7.4%; in assay [2], -3.75%; in assay [3] it was -7.45%; in assay [4] it was 12.8%; in assay [5], -5.25%; in assay [6], -0.4%.
Consider `CCc1c2c(cc3c1CC1(C3)Cc3cc4c(c(C(=O)OC)c3C1)CCCC4)CCCC2` (stereo not given), for which the growth inhibition in assay [1] is -18.8%; in assay [2] it was -16.4%; in assay [3], -20.8%; in assay [4], 9.65%; in assay [5], -14%; in assay [6] it was -25.9%.
In the case of `C=C(C)CC1CC(=O)OC1=O` (stereo not given), the growth inhibition is 26% in assay [1]; -16.4% in assay [2]; 13.6% in assay [3]; -21.9% in assay [4]; -9.8% in assay [5]; 4.35% in assay [6].
With `CN(C(N)=O)C1CCCC1`, the growth inhibition is 12% in assay [1]; -21.3% in assay [2]; -5.65% in assay [3]; 1.4% in assay [4]; 9.4% in assay [5]; 6.35% in assay [6].
Take `Cn1c(=O)c2c(=O)n3ccccc3nc2n(C)c1=O`: the growth inhibition is 48% in assay [1]; 48% in assay [2]; 72.1% (active) in assay [3]; 68.4% in assay [4]; 62.9% in assay [5]; 69.4% in assay [6].
Turning to `CCCN(CCC)S(=O)(=O)c1ccc(NC(=O)Oc2cc(C)ccc2C(C)C)cc1`, the growth inhibition is 32.5% in assay [1]; 1.75% in assay [2]; 24.2% in assay [3]; 21.5% in assay [4]; -5.25% in assay [5]; 14.8% in assay [6].
As to `OCCCSc1ccccc1SCCCO`, the growth inhibition in assay [1] was -1.4%; in assay [2] it was -2.45%; in assay [3], 3.5%; in assay [4], -1.7%; in assay [5], 3.75%; in assay [6], 5.1%.
Consider `COc1ccc(C2(C)c3ccccc3C(=O)C(C)(C)C2(C)CC(=O)O)cc1` (stereo not given), for which the growth inhibition in assay [1] was -0.65%; in assay [2], 6.45%; in assay [3] it was -1.8%; in assay [4] it was -9.7%; in assay [5] it was 5.05%; in assay [6] it was 5.2%.
Turning to `Cc1[nH]n(-c2ccccc2)c(=O)c1N=Nc1cccc(C(F)(F)F)c1`, the growth inhibition in assay [1] was 8.7%; in assay [2], 14.7%; in assay [3], 17.8%; in assay [4] it was -4.75%; in assay [5] it was 6.95%; in assay [6], 15.7%.
As for `O=[N+]([O-])c1c(O)c2nonc2c2nn(-c3ccccc3)nc12`, the growth inhibition was 1.7% in assay [1]; 15% in assay [2]; 55.4% in assay [3]; 25.8% in assay [4]; -15.7% in assay [5]; -15.4% in assay [6].
As to `O=C1c2ccccc2C(C2N=Nc3ccccc32)c2ccccc21` (stereo not given), the growth inhibition is 7.1% in assay [1]; 5.15% in assay [2]; 15.6% in assay [3]; 26.1% in assay [4]; 3.8% in assay [5]; 6.2% in assay [6].
Regarding `O=C1c2cc(Cl)ccc2OCC1Cl` (stereo not given), the growth inhibition in assay [1] is 37.5%; in assay [2], 22.2%; in assay [3], 14.6%; in assay [4], -25.6%; in assay [5], 18.7%; in assay [6], 7.4%.
Take `CC(C)(C)NC(=O)CCC(=O)O`: the growth inhibition in assay [1] was -8.65%; in assay [2] it was -19.4%; in assay [3], -16%; in assay [4], -18.2%; in assay [5], -2.3%; in assay [6], -7.3%.
As to `CC(=O)OCC1OC(OCC(OC(C)=O)C(OC(C)=O)C(OC(C)=O)c2cnn(-c3ccccc3)n2)C(OC(C)=O)C(OC(C)=O)C1OC(C)=O` (stereo not given), the growth inhibition in assay [1] was 1.35%; in assay [2] it was 0.2%; in assay [3], 2.65%; in assay [4] it was -15.2%; in assay [5], 12.4%; in assay [6], 6.5%.
Regarding `CCCCCCC/C=C\C=O`, the growth inhibition in assay [1] is 7.2%; in assay [2], 16.9%; in assay [3] it was 7.95%; in assay [4] it was -1.25%; in assay [5], 1%; in assay [6], 3.7%.
In the case of `CC1COC(C(=O)O)(c2ccccc2)O1` (stereo not given), the growth inhibition is -1.05% in assay [1]; -3.55% in assay [2]; -2.1% in assay [3]; -17.6% in assay [4]; -0.35% in assay [5]; 6.7% in assay [6].
As to `CC(C)=CCC/C(C)=C/COC(=O)N(c1ccccc1)c1ccccc1`, the growth inhibition in assay [1] is 5.95%; in assay [2], -0.1%; in assay [3] it was 3.9%; in assay [4], -47%; in assay [5], 3.6%; in assay [6] it was -1.15%.
As to `COc1ccc(Cc2cc3c(cc2OCC(=O)N2CCOCC2)OCO3)cc1`, the growth inhibition is -3.25% in assay [1]; -9.5% in assay [2]; -4.25% in assay [3]; -37.7% in assay [4]; 20.4% in assay [5]; -3.3% in assay [6].
For the molecule `CCCCCCCCCCCC(=O)Nc1ccc(NC(C)=O)cc1`, the growth inhibition in assay [1] is 8.25%; in assay [2], 25.1%; in assay [3], 22.6%; in assay [4], -14%; in assay [5], 24.9%; in assay [6] it was 23.9%.
With `Clc1cccc2c(SCCCCCSc3c4ccccc4nc4c(Cl)cccc34)c3ccccc3nc12`, the growth inhibition in assay [1] is -3.45%; in assay [2] it was -8.9%; in assay [3] it was -22.4%; in assay [4], -33.5%; in assay [5], -23.9%; in assay [6], -24.6%.
Regarding `CC(=O)O[C@H]1CC[C@@]2(C)C(=CC(=O)[C@H]3[C@@H]4CC[C@H]([C@H](C)CCCC(C)C)[C@@]4(C)CC[C@@H]32)C1`, the growth inhibition was 10.8% in assay [1]; 19.1% in assay [2]; 39% in assay [3]; 36% in assay [4]; 5.9% in assay [5]; 46% in assay [6].
Turning to `COc1ccc(/C=N\NC(=O)N/N=C/c2ccc(OC)c(Br)c2)cc1Br`, the growth inhibition was 44.3% in assay [1]; 39.7% in assay [2]; 44.6% in assay [3]; 49.5% in assay [4]; 39.2% in assay [5]; 71.7% (active) in assay [6].
Regarding `CC(C)(C)CC(C)(C)Nc1ccc(C(N)=O)cc1`, the growth inhibition in assay [1] is -2.35%; in assay [2], 15.2%; in assay [3], -20.9%; in assay [4], -8.2%; in assay [5], 7.7%; in assay [6] it was 9.6%.
For the molecule `CSCCCS/C1=C/CCCCCCCCCC1`, the growth inhibition was -1.85% in assay [1]; 11% in assay [2]; -21.9% in assay [3]; 14.8% in assay [4]; -9.35% in assay [5]; -38.6% in assay [6].
Take `O=C(O)/C=C\C(=O)Nc1ccc(N=Nc2ccccc2)cc1`: the growth inhibition was -34.6% in assay [1]; -39.9% in assay [2]; -7.95% in assay [3]; -3.65% in assay [4]; -18.8% in assay [5]; -2.9% in assay [6].
Turning to `O=C(O)C(=O)O.[NH-]CC(O)CN(CC(O)CO)c1ccccc1.[Pt+2]` (stereo not given), the growth inhibition in assay [1] was 23.2%; in assay [2], 1.35%; in assay [3], 6.85%; in assay [4] it was 21.7%; in assay [5], -1.45%; in assay [6] it was 11.1%.
